# About 8,800 targets were measured; listed, in parts, are those with a hit and a random draw of the rest. About 0.5% of all pairs of compound and target were hits. A number with no mark means an inactive call.
# How the values were obtained:
# Experiment in all cases: log2 fold change, soluble protein after heating vs DMSO (PISA); higher = thermal stabilisation; K562 lysate, 10 uM; active = over 0.2 and 3.5 SD of the protein, either way, in both replicates (recomputed)
# erlotinib = compound: C#Cc1cccc(Nc2ncnc3cc(OCCOC)c(OCCOC)cc23)c1 [erlotinib]
# Summary of the method: (§1)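 Soluble protein was defined as the supernatant remaining after 21,000xg for 90 min, following pooling of heated aliquots and adjustment to 0.5% NP-40 at 4°C. Before that, crude K562 extract at 1 mg/mL protein in PBS pH 7.4 with 1 mM MgCl2 was treated with 10 μM compound for 30 min and heated for 3 min across 48°C-58°C. Quantification used TMTpro 16plex LC-MS/MS with channel sums equalised, and values are log-two fold changes in thermal stability relative to solvent controls from duplicates.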
# [1] = compound: C/C(=N\NC(=O)C1=CC(=CC=C1)S(=O)(=O)N2CCOCC2)/C3=C(C=CC(=C3)Cl)O
# Summary of the method: as §1
# [2] = compound: C1=CC(=CC=C1C2=NC3=C(N2)C=C(C=C3)C(=O)N)OC4=CC=C(C=C4)Cl
# Summary of the method: as §1
# [3] = compound: C1=CC2=C(C=CC(=C2)/C=C\3/C(=O)NC(=NCC4=CC=CS4)S3)N=C1
# Summary of the method: as §1
# [4] = compound: C1=CC2=NC=CN=C2C=C1/C=C/3\C(=O)NC(=O)S3
# Summary of the method: as §1
# [5] = compound: C1=CC=C2C(=C1)C3=NNC4=CC=CC(=C43)C2=O
# Summary of the method: as §1
# [6] = compound: C1CCN(C1)C(=O)NC2=CC=CC(=C2)NC3=NC=C(C(=N3)NCCC4=CN=CN4)Br
# Summary of the method: as §1
# [7] = compound: C1CN(CCC1(CC2=CC=C(C=C2)Cl)N)C3=NC=NC4=C3C=CN4
# Summary of the method: as §1
# ibrutinib = compound: C=CC(=O)N1CCC[C@@H](n2nc(-c3ccc(Oc4ccccc4)cc3)c3c(N)ncnc32)C1 [ibrutinib]
# Summary of the method: as §1
# [8] = compound: CC(=O)c1cnc2ccc(-c3cc(Cl)c(O)c(Cl)c3)nc2c1N[C@H]1CC[C@H](CN(C)C)CC1
# Summary of the method: as §1
# [9] = compound: CC(C)C1=C2N=C(C=C(N2N=C1)NCC3=CC=CC=C3)NCCCCCCN
# Summary of the method: as §1
# [10] = compound: CC1=C(C(CC(=O)N1)C2=CC=C(C=C2)C(F)(F)F)C(=O)NC3=C(C=C4C(=C3)C=NN4)F
# Summary of the method: as §1
# [11] = compound: CC1=C(C2=C(C=C1)C(=O)C3=CC=CC=C3N2CCCN)C
# Summary of the method: as §1
# [12] = compound: CC1=C(C=C(C=C1)NC(=O)C2=CC(=CC=C2)C(C)(C)C#N)NC3=CC4=C(C=C3)N=CN(C4=O)C
# Summary of the method: as §1
# [13] = compound: CC1=CC=C(C=C1)SC2=C3C=C(SC3=CN=C2)C(=O)N
# Summary of the method: as §1
# [14] = compound: C1=CC=C(C=C1)C2=NC(=C(N2)C3=CC=NC=C3)C4=CC(=C(C=C4)Cl)O
# Summary of the method: as §1
# IRAK-1-4 Inhibitor I = compound: C1COCCN1CCN2C3=CC=CC=C3N=C2NC(=O)C4=CC(=CC=C4)[N+](=O)[O-] [IRAK-1-4 Inhibitor I]
# Summary of the method: as §1
# ralimetinib = compound: CC(C)(C)Cn1c(N)nc2ccc(-c3[nH]c(C(C)(C)C)nc3-c3ccc(F)cc3)nc21 [ralimetinib]
# Summary of the method: as §1
# [15] = compound: CC(C)(O)CC(=O)NCCn1ccc2ncnc(Nc3ccc(Oc4cccc(C(F)(F)F)c4)c(Cl)c3)c21
# Summary of the method: as §1
# [16] = compound: CC1=C(C=C(C=C1)NC(=O)C2=CC(=CC=C2)N(C)C)NC(=O)C3=CC=C(C=C3)O
# Summary of the method: as §1
# UniProt Q9Y4F3, sequence (Q9Y4F3 whole entry, looked up): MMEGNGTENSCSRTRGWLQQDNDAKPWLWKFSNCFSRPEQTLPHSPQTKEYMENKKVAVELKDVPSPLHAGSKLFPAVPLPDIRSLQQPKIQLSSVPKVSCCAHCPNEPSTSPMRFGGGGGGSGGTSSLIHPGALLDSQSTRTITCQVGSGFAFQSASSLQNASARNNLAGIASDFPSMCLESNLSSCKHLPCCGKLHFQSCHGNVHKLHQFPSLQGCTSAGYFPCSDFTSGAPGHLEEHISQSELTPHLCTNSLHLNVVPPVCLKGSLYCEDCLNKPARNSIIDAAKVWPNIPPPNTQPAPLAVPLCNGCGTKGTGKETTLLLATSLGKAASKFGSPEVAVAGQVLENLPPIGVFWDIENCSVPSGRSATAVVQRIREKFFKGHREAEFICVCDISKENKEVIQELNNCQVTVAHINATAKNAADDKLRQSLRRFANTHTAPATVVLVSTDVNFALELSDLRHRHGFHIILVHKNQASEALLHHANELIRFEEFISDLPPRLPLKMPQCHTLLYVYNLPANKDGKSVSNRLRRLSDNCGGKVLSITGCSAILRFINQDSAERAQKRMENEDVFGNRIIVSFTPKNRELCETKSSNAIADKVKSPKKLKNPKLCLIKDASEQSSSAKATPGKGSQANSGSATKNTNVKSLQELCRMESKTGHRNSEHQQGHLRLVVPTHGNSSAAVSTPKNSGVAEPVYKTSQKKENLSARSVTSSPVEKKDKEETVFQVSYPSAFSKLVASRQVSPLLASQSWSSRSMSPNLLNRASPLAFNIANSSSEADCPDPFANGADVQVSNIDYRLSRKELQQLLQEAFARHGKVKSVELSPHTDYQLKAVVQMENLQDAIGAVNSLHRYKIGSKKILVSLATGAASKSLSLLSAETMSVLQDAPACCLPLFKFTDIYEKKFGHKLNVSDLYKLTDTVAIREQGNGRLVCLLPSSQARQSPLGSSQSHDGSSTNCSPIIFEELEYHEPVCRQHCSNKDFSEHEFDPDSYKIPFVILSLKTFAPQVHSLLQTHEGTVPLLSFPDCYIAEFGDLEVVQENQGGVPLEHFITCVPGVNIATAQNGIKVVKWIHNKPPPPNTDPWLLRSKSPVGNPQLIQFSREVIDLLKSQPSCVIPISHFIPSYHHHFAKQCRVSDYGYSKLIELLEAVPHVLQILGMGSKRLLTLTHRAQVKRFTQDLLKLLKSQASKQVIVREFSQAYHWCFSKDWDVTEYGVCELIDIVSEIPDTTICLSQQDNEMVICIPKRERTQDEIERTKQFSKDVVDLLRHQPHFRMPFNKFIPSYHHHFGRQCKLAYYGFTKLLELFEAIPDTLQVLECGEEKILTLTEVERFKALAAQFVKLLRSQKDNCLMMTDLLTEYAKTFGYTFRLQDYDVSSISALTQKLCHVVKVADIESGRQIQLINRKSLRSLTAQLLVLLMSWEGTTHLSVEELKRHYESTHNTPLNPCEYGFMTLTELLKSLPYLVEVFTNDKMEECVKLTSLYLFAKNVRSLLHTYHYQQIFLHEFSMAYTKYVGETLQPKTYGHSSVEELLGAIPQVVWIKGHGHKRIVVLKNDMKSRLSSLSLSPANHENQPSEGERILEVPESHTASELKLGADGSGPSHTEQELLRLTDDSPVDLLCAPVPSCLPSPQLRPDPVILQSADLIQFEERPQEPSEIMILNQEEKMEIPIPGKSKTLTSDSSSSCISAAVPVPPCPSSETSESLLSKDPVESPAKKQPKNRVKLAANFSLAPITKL
# UniProt Q07866, sequence (Q07866 whole entry, looked up): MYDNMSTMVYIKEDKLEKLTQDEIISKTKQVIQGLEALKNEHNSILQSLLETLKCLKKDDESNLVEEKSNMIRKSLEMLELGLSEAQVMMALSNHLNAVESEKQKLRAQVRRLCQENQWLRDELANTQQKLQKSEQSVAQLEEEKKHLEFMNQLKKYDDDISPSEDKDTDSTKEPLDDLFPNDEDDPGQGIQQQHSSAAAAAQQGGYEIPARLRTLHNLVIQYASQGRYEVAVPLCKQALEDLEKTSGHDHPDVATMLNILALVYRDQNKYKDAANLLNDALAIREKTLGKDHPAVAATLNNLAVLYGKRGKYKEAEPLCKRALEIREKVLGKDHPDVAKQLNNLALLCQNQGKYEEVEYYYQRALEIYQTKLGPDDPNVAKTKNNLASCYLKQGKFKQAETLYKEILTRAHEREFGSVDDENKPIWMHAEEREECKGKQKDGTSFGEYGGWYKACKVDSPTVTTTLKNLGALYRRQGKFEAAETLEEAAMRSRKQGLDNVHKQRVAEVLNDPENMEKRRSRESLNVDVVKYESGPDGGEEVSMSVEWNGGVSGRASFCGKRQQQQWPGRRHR
# UniProt Q9NZL9, sequence (Q9NZL9 whole entry, looked up): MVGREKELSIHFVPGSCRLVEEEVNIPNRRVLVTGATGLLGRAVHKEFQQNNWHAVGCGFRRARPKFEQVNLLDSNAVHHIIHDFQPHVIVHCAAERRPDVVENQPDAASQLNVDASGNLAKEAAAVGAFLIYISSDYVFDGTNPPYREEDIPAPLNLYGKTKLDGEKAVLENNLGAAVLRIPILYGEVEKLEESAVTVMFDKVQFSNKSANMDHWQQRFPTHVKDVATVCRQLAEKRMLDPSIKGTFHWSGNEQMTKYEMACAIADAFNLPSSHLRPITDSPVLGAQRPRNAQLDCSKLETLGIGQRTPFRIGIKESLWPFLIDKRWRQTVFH
# UniProt Q12851, sequence (Q12851 whole entry, looked up): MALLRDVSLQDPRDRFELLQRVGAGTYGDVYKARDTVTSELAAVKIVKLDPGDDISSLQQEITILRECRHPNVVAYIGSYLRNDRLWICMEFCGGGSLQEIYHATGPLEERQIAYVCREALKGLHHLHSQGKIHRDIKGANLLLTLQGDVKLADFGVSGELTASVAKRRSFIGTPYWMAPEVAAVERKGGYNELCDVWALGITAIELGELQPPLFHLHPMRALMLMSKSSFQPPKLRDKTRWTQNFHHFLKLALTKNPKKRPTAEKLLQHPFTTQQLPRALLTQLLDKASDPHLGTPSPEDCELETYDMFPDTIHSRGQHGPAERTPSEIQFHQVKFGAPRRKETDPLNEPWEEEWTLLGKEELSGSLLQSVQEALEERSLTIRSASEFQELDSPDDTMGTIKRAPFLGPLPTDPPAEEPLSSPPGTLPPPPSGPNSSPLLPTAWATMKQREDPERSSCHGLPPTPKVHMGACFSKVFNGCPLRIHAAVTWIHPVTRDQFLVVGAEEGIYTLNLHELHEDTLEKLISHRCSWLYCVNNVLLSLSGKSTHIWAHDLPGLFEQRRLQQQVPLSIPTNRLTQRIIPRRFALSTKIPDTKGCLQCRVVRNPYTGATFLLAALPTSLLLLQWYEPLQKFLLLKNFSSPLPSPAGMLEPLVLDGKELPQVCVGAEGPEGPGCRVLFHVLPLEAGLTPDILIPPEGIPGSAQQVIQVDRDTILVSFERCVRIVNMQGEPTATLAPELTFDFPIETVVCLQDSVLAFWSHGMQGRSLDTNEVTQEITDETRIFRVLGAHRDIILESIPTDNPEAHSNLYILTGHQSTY
# UniProt P53778, sequence (P53778 whole entry, looked up): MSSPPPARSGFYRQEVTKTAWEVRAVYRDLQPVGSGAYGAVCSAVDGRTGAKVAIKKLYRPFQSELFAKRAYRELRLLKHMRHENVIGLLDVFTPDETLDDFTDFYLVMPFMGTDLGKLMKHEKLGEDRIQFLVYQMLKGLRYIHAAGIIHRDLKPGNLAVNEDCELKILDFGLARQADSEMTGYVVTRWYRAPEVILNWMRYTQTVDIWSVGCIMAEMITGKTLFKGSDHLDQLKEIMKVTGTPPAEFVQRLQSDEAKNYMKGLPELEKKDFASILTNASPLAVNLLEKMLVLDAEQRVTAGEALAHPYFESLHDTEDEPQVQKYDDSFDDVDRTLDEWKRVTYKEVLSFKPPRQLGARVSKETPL
# UniProt Q9BPX6, sequence (Q9BPX6 whole entry, looked up): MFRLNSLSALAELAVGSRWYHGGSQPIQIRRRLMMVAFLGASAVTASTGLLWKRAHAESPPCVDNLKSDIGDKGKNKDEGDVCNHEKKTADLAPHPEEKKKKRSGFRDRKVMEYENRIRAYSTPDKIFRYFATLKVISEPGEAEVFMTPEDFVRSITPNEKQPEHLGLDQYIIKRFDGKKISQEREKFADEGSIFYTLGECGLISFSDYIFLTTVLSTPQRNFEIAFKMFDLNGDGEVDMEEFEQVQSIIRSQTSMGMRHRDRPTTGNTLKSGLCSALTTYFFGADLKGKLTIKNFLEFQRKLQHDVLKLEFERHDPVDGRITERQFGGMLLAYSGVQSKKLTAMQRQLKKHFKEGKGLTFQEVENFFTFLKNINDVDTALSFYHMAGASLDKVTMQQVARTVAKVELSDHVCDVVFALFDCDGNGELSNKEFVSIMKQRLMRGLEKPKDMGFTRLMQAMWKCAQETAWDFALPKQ
# UniProt P36507, sequence (P36507 whole entry, looked up): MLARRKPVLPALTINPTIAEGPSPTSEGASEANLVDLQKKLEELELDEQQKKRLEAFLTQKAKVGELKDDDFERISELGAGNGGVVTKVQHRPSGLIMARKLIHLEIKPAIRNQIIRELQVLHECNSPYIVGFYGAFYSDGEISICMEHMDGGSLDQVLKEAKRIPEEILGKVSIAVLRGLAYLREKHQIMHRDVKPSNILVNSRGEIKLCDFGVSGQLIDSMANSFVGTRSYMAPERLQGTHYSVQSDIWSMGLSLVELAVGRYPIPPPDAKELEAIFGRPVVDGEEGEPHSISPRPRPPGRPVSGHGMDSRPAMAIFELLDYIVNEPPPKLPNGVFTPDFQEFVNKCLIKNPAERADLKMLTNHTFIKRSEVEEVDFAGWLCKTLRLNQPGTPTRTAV
Target,log2 fold change (erlotinib),log2 fold change [1],log2 fold change [2],log2 fold change [3],log2 fold change [4],log2 fold change [5],log2 fold change [6],log2 fold change [7],log2 fold change (ibrutinib),log2 fold change [8],log2 fold change [9],log2 fold change [10],log2 fold change [11],log2 fold change [12],log2 fold change [13],log2 fold change [14],log2 fold change (IRAK-1-4 Inhibitor I),log2 fold change (ralimetinib),log2 fold change [15],log2 fold change [16]
MMS22L (UniProt Q6ZRQ5),0.067,0.032,0,-0.093,0.037,0.064,0.019,-0.021,-0.025,0.049,-0.085,0.007,-0.042,-0.049,0.007,,,,,
LRPPRC (UniProt P42704),0.04,0.028,-0.02,0.048,0.067,-0.017,-0.012,0.006,0.006,0.023,0.018,-0.011,0.038,-0.009,0.016,-0.004,0.006,0.027,0.019,0.052
MAP4K2 (UniProt Q12851),0.001,-0.202,-0.082,-0.195,0.05,0.355,0.288,-0.205,-0.036,0.337,0.04,,-0.144,0.058,-0.207,-0.057,-0.046,-0.029,0.108,0.209
MARCHF6 (UniProt O60337),0.004,0.008,0.101,0.042,-0.202,-0.133,0.047,-0.023,-0.395 (active),-0.021,-0.012,0.014,0.101,0.004,0.032,,,,,
KLC1 isoform 6 (UniProt Q07866),-0.02,-0.023,0.002,0,-0.033,-0.007,-0.027,-0.01,-0.022,-0.012,0.002,-0.01,0.012,0.028,-0.017,0.002,0.011,0.019,0.005,-0.002
MAPK12 (UniProt P53778),0,-0.026,0.009,0.016,0.041,0.001,-0.058,0.019,0.049,,-0.027,0.074,0.08,0.002,,0.023,-0.048,-0.001,-0.029,-0.012
MAP2K2 (UniProt P36507),0.049,0.005,0.023,-0.023,-0.006,0.249,0.219,0.017,0.239,0.443 (active),-0.007,-0.009,-0.033,-0.017,-0.014,0.001,0,-0.052,0.173,0.013
KLHL12 isoform 2 (UniProt Q53G59),-0.051,0.021,0.004,0.053,0.165,0.04,,,0.156,0.067,0.073,0.026,-0.041,-0.066,0.007,-0.134,0.046,0.123,-0.032,0
MICU1 isoform 3 (UniProt Q9BPX6),0.009,0.049,-0.029,-0.017,-0.012,0.001,0.016,0.012,-0.011,-0.021,-0.02,0,0.013,-0.028,0.019,-0.047,0.024,0.023,0.001,0.038
MAT2B (UniProt Q9NZL9),-0.009,-0.004,-0.033,-0.014,-0.006,0.036,0.015,-0.004,0,-0.008,-0.002,-0.023,0.016,0.015,-0.005,-0.01,0.017,-0.005,-0.006,-0.013
LRRC40 (UniProt Q9H9A6),-0.014,0.009,0.004,-0.002,-0.028,-0.014,-0.036,-0.011,0.017,0.011,-0.011,0.015,0.002,-0.073,-0.007,-0.015,-0.017,0.019,0.025,0.01
MRPL35 (UniProt Q9NZE8),-0.005,-0.237,-0.025,0.296 (active),0.012,-0.133,,,-0.019,-0.014,0.013,-0.012,-0.108,-0.032,0.01,-0.011,-0.041,0.041,0.047,0.032
MARF1 (UniProt Q9Y4F3),0.025,0.231,0.043,-0.157,0.122,0.073,-0.111,-0.035,0.027,,-0.045,-0.021,0.037,0.004,,0.019,-0.003,0.034,-0.042,0.01
MORC2 (UniProt Q9Y6X9),0.039,-0.05,-0.002,0.015,-0.016,-0.033,0.006,-0.023,0.065,0.02,-0.039,-0.001,-0.026,-0.037,0.004,-0.001,0.034,0.054,-0.035,0.072
MORC3 (UniProt Q14149),0.02,-0.047,-0.005,0.01,-0.025,-0.033,-0.029,0.002,0.004,-0.023,-0.007,0.007,-0.032,-0.021,-0.027,0.034,-0.011,0.021,0.013,0.021
MAST4 (UniProt O15021),-0.019,-0.026,-0.031,0.027,-0.044,0.384 (active),0.149,-0.011,0.019,0.423 (active),-0.032,-0.075,0.032,-0.173,0.049,0.01,-0.008,0.04,0.061,-0.023
KIF4A (UniProt O95239),0.015,-0.022,-0.042,0.02,0.022,-0.033,-0.026,0.031,0.011,0.007,-0.002,-0.013,-0.027,0.004,0.048,0.014,-0.01,-0.014,0.003,0.056

# — the supplement of paper PMC10849652
